From PubChem BioAssay
TRPML1 inh: blocks the human TRPML1 channel. Q9GZU1. TRPML1-inducible cells, Ca2+ dye fluorescence, FDSS; stronger effect = lower value; inhibition of EC80 agonist-evoked calcium signal. activity change, negative = inhibition, % (test concentration not listed). actives 0.02% (n = 390,000). AID 624415; in the data active = activity change below about -50%; inconclusive = between about -30% and that limit;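 also: stimulus is agonist 54-4 at its EC80 concentration; % is scaled to controls: 0 for no effect and ±100 for the full control effect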
Target sequence (Q9GZU1 whole entry, looked up): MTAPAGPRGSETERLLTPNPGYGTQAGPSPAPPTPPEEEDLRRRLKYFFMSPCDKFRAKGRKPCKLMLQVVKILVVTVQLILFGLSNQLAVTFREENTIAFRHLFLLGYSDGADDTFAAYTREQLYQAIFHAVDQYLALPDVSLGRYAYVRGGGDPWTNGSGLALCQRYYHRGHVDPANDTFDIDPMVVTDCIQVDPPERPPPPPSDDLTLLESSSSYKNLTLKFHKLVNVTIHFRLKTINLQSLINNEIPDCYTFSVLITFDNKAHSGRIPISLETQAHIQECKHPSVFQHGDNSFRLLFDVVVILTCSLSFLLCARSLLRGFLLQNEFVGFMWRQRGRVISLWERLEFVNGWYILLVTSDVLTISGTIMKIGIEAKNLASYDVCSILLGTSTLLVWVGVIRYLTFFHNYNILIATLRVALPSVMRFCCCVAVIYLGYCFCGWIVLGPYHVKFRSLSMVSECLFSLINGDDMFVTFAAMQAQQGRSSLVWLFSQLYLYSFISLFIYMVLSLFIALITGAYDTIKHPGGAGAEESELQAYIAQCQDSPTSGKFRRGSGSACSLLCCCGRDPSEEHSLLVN
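Calcium fluorescence in TRPML1-DL cells induced overnight with Tet: a 110 s read after compound pin addition, then a 110 s antagonist read after challenge with 54-4 at 4 uM final (EC80).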
D3 antag: blocks the human D3 dopamine receptor | D3R cells, DiscoveRx beta-arrestin luminescence, antagonist mode; stronger effect = lower value | max response, negative = inhibition, % | actives 2.5% (n = 360,000) | AID 652054; in the data active = max response below about -50%; inconclusive = no clear call, values can overlap the other calls; also: % is scaled to controls: 0 for no effect and ±100 for the full control effect
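Cells expressing the human receptor were seeded at 1500 cells/well, incubated overnight at 37 degrees C in 5% CO2, then exposed to library compounds with dopamine controls for 90 minutes at 37 degrees C before luminescent detection.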
D3 ag: activates the human D3 dopamine receptor; D3R DiscoveRx beta-arrestin cells, luminescence, 90 min; max activation, %; AID 652048; actives 0.58% (n = 410,000); P35462; in the data active = max activation above about 30%; also: 0% is about no effect
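Agonist mode: compounds and dopamine controls were applied to plated cells for 90 min at 37 degrees C after an overnight attachment at 1500 cells/well. Luminescent read-out followed 30 - 60 minutes at room temperature with DiscoveRx detection reagent.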
TRPML1 ag: activates the human TRPML1 channel; Q9GZU1; AID 624414; TRPML1-expressing cells, Ca2+ dye fluorescence, FDSS; actives 0.12% (n = 410,000); activation, % (no concentration beside the values); in the data active = activation above about 50%; inconclusive = mostly about 30% to 49%; also: 0% is about no effect
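In this qHTS format, compounds were pin-transferred onto Ca8-dye-loaded TRPML1-DL cells induced with Tet overnight, and intracellular Ca2+ fluorescence was recorded kinetically for 110 s after a 10 s baseline. A subsequent 4uM final 54-4 (EC80) addition followed by a second 110 s read served as the antagonist phase.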
An asterisk follows results filed as active. In the library only some 2.9% were active in any assay of this set; here they are far more common.

How did COc1ccc2c(c1)C=C/C2=C\c1ccc(N(C)C)cc1 do in these assays?
TRPML1 ag: -0.5

What do the screens show for `CCCCC1=CC2=C(c3ccco3)C(=O)C(C)(OC(=O)c3ccc(OC)cc3)C(=O)C2=CN1CC1CC1` (stereo not given)?
TRPML1 inh: 17.2; D3 antag: -64.4*; D3 ag: -35.7; TRPML1 ag: 1.4

What do the screens show for `CCn1c(=O)n(CC)c2cc(S(=O)(=O)N3CCCCC3)c(C)cc21`?
TRPML1 inh: 3.4; D3 antag: 20.7; D3 ag: 31.4*; TRPML1 ag: -0.1

What do the screens show for `O=C(Cn1cc(SCc2ccc(F)cc2)c2ccccc21)N1CCCCC1`?
TRPML1 inh: -10.6; D3 ag: -16.4; TRPML1 ag: 0.3

How did COc1ccc2cc(CCNC(=O)c3ccco3)c(=O)[nH]c2c1 do in these assays?
TRPML1 inh: -9.8; D3 antag: 14.8; D3 ag: -1.4; TRPML1 ag: -0.6

Results for Cc1nc(N)sc1-c1csc(Nc2cccc(C(=O)O)c2)n1 ?
TRPML1 inh: -19.4; D3 antag: 2.6; D3 ag: 3.0; TRPML1 ag: -0.2

What do the screens show for `COc1ccc(NC(=O)C2CCCO2)cc1` (stereo not given)?
TRPML1 inh: 5.1; D3 antag: -14.4; D3 ag: 2.0; TRPML1 ag: -0.7

How did COc1ccc(NC(=O)N2CCN(c3nc(-c4cccc(OC)c4)cs3)CC2)cc1 do in these assays?
TRPML1 inh: 16.7; D3 antag: 18.6; D3 ag: 50.9*; TRPML1 ag: 1.4

Results for O=C(NCc1cccc(F)c1)c1ccccc1NC(=O)c1nsc2ccccc12 ?
TRPML1 inh: inconclusive; D3 ag: -15.6; TRPML1 ag: 2.7

How did OCC1(Cc2ccc(Cl)cc2)CCN(CCCc2ccccc2)CC1 do in these assays?
TRPML1 inh: 4.4; D3 antag: -65.1*; D3 ag: 6.6; TRPML1 ag: 0.7

What do the screens show for `O=C(Nc1c(F)cccc1F)c1cnc(N2CCN(c3ccccn3)CC2)c2ccccc12`?
TRPML1 inh: -16.7; D3 antag: 24.4; D3 ag: 14.6; TRPML1 ag: 0.3

Results for CCOc1ccc(-n2cc(-c3ccccc3)c3c(NCCc4ccccc4)ncnc32)cc1 ?
TRPML1 inh: 2.8; D3 ag: 8.6; TRPML1 ag: 0.0

Results for Cc1ccc(C)c(S(=O)(=O)c2nnn3c2nc(Nc2ccc(F)c(Cl)c2)c2sccc23)c1 ?
TRPML1 inh: -7.9; D3 ag: 4.2; TRPML1 ag: -0.1

How did O=C(Nc1ccccc1C(=O)OCc1cc(=O)n2c3c(sc2n1)CCCC3)c1cccc(Cl)c1 do in these assays?
TRPML1 inh: -14.8; D3 ag: -5.0; TRPML1 ag: 0.9

What do the screens show for `COc1ccc(CCNC(=O)C(C)n2nc(C)c3sc4ccccc4c3c2=O)c(OC)c1` (stereo not given)?
TRPML1 inh: -1.4; D3 ag: -2.5; TRPML1 ag: 3.1

What do the screens show for `COc1ccc(OCCN2CCC(C(=O)NC(c3ccc(F)cc3)c3ncccc3C)CC2)cc1` (stereo not given)?
D3 antag: -85.3*; D3 ag: -13.8; TRPML1 ag: -0.4

Results for CCOc1ccc(NC(=O)c2ccc(F)cc2F)cc1 ?
TRPML1 inh: 14.7; D3 antag: -64.9*; D3 ag: -1.3; TRPML1 ag: 1.1

What do the screens show for `Cc1cc(OCC(=O)NC(C)C)cc(C)c1Cl`?
TRPML1 inh: 3.8; D3 antag: -10.3; D3 ag: 11.9; TRPML1 ag: 0.7

What do the screens show for `CC(CN1CCCCC1)OC(=O)C1c2ccccc2Oc2ccccc21` (stereo not given)?
TRPML1 inh: 4.9; D3 antag: -62.9*; D3 ag: -3.2; TRPML1 ag: 4.4

How did Cc1ccc(NS(=O)(=O)c2ccc(-c3cc(C)no3)cc2)c(C)c1 do in these assays?
TRPML1 inh: 6.2; D3 ag: 8.8; TRPML1 ag: -0.8

What do the screens show for `Cc1cccc(N2CCN(C(=O)C3CCN(S(=O)(=O)c4cccs4)CC3)CC2)c1C`?
TRPML1 inh: -1.8; D3 ag: -9.8; TRPML1 ag: 0.5

What do the screens show for `CCc1ccc(S(=O)(=O)Nc2ccc(N3CCN(C)CC3)cc2)cc1`?
TRPML1 inh: 7.1; D3 antag: -82.1*; D3 ag: -9.2; TRPML1 ag: -0.1
